Measurements: PubChem BioAssay
A number with no mark means an inactive call. Unless noted, no rule for the calls is given here.

Target: Homeobox protein Hox-A13 (Mus musculus) (UniProt Q62424)
Test: inhibitors of HoxA13-DNA binding, primary screen, biochemical, fluorescence polarization, labeled oligonucleotide (AID 1185)
Details: 15 min, higher = more signal, called active from +8 up or from −8 down

Homeobox protein Hox-A13 (Mus musculus), sequence (Q62424 whole entry, looked up): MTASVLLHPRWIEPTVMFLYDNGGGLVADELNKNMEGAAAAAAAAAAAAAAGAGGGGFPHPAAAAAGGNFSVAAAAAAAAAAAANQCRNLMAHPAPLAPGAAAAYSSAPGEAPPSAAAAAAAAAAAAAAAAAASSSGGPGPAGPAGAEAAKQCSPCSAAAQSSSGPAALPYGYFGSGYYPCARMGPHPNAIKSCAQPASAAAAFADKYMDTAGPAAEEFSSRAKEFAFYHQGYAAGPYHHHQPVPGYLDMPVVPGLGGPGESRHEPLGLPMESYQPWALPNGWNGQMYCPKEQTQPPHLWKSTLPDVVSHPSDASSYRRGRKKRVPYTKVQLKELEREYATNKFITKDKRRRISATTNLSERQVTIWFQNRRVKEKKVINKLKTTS

Row | Structure (SMILES) | z-score
1 | N#Cc1ccc(NN2C(C(O)c3cccc4ccccc34)C=CC3C(=O)N(c4ccccc4)C(=O)C32)cc1 (stereo not given) | 1.05
2 | COC(=O)C1=CCC(c2cccc(Cl)c2)O1 (stereo not given) | -0.451
3 | COCCCNC(=O)[C@@]1(CCS(=O)(=O)c2ccccc2)N=C(c2ccc(OCCCO)cc2)O[C@H]1c1ccccc1 | -6.18
4 | COCCOC(=O)N1C(=O)[C@@]2(c3cc(C#Cc4ccc(OC)cc4)ccc31)[C@H](C(=O)N1CCN(c3ncccn3)CC1)[C@H]1C(=O)O[C@H](c3ccccc3)[C@H](c3ccccc3)N1[C@@H]2c1ccc(OCCO)cc1 | 1.38
5 | CN(C)CCCNC(=O)[C@@H]1c2ccccc2C(=O)N(Cc2cc(F)cc(C(F)(F)F)c2)[C@H]1c1ccc(CO)cc1 | -3.29
6 | CCCC[C@@H](O)C1=C(C)C[C@H]2C(=O)N(Cc3ccccc3)C(=O)[C@H]2[C@H]1CO | -3.33
7 | CC(C)OC(=O)C=C1C[C@@H](c2ccc(C#N)cc2)O[C@@H](c2ccc(C#N)cc2)O1 | -5.34
8 | CN1C(=O)C2C(C1=O)C1C=C(CCCO)C2C(c2ccc(CN3CCCC3)cc2)N1C (stereo not given) | -7.16
9 | COc1ccccc1CN1C(=O)c2ccccc2[C@@H](C(=O)NCC(F)(F)F)[C@@H]1c1ccc(CO)cc1 | -2.99

System: not listed separately
Test: inhibitors of hydroxyurea-induced Chk1 phosphorylation, primary screen, imaging, HeLa, phospho-Chk1 antibody, percent positive cells (AID 1186)
Details: hydroxyurea-induced phospho-Chk1 immunofluorescence imaging, higher = more signal

Row | Structure (SMILES) | z-score
10 | CCOC(=O)C[C@H]1[C@H](OC(=O)c2ccc(C(=O)c3ccccc3)cc2)[C@@H](NC(=O)c2ccc(-c3ccccc3)cc2)c2cc(OCCCO)ccc2N1C(=O)c1ccc2ccccc2n1 | -0.916
11 | CN(C)c1ccc(C(O)C2C=CC3C(=O)N(c4ccccc4)C(=O)C3N2Nc2ccccc2F)cc1 (stereo not given) | -0.0191
12 | CCCCCN1CC=CC23O[C@@H]4C=CCOC(=O)[C@@H]4[C@H]2C(=O)N(CCCCCCO)[C@@H]3C1=O (stereo not given in full) | -0.0533
13 | C=C(COC)/C(=C/C[C@H](OC(=O)c1ccncc1)c1ccc(CO)o1)c1cc(C(=O)OC)ccc1OC | -0.35
14 | Cn1cccc1C(O)C1C=CC2C(=O)NC(=O)C2N1Nc1ccccn1 (stereo not given) | 0.242
15 | CC(C)N1CC=CC23O[C@@H]4C=CCCOC(=O)C4[C@H]2C(=O)N(CCCCCCO)[C@@H]3C1=O (stereo not given in full) | -0.478
16 | O=C1c2ccccc2[C@@]2(Cc3ccccc3N(C3CC3)C2=O)[C@H](c2ccc(CO)cc2)N1Cc1ccccc1C(F)(F)F | 0.0523
17 | [N-]=[N+]=NCc1ccccc1C[C@]1(C(=O)NCc2ccccc2)N=C(c2ccc(OCCCO)cc2)O[C@H]1c1ccccc1N=[N+]=[N-] | -0.278
18 | COc1ccc([Si](C)(C)[C@@H]2[C@@H](CC(=O)N3CCC[C@H]3CO)O[C@]3(C(=O)N(Cc4cccc(N5CCC5=O)c4)c4ccccc43)[C@H]2C)cc1 | -0.532
19 | COc1ccc(CCNC(=O)[C@@H]2c3ccccc3C(=O)N(c3ccc(C)cn3)[C@H]2c2ccc(CO)cc2)cc1 | 0.274
20 | O=C(CS)NCCCCCNC(=O)[C@@H]1C[C@@H]2C(=O)N[C@@H](Cc3ccccc3)C(=O)N2[C@@H]1c1ccc(O)cc1 | 0.83
21 | C#C[C@@H](CC)O[Si](C#Cc1ccc(Oc2ccccc2)cc1)(C(C)C)C(C)C | 0.169
22 | COCC(=C=CC[C@@H](O)c1ccccc1OCCO)CCO | -0.595
23 | C=CCOC(=O)[C@H]1[C@@H]2C(=O)O[C@@H](c3ccccc3)[C@@H](c3ccccc3)N2[C@@H](c2ccc(OCCOC(=O)[C@H]3C[C@H]4C(=O)N5CCC[C@H]5C(=O)N4[C@H]3c3cccc(OCCO)c3)cc2)[C@]12C(=O)Nc1ccc(I)cc12 | -0.576
24 | CC(C)(C)OC(=O)CC[C@]1(C(=O)NCc2ccccc2)N=C(c2ccc(OCCCO)cc2)O[C@H]1c1ccccc1 | -0.179
25 | COCCOC(=O)N1C(=O)[C@@]2(c3cc(C#Cc4ccc(OC)cc4)ccc31)[C@H](c1ccc(O)cc1)N1[C@H](c3ccccc3)[C@H](c3ccccc3)OC(=O)[C@H]1[C@@H]2C(N)=O | -0.425
26 | C=CCN1C(=O)[C@]2(O[C@H](CCn3cc(CCO)nn3)[C@@H]([Si](C)(C)c3ccc(OC)cc3)[C@@H]2C)c2cc(N3CCOC3=O)ccc21 | -0.203
27 | O=C1O[C@@H](c2ccccc2)[C@@H](c2ccccc2)N2[C@@H](c3ccc(O)cc3)[C@]3(C(=O)Nc4ccccc43)[C@@H](C(=O)O)[C@H]12 | 0.482

Row | Structure (SMILES) | z-score
28 | C=CCOC(=O)[C@H]1[C@@H]2C(=O)O[C@@H](c3ccccc3)[C@@H](c3ccccc3)N2[C@@H](c2ccc(OCCOC(=O)[C@H]3C[C@H]4C(=O)N[C@@H](Cc5ccccc5)C(=O)N4[C@H]3c3ccc(O)cc3)cc2)[C@]12C(=O)Nc1ccccc12 | 0.464
29 | CC(C)C[C@@H]1NC(=O)[C@H]2C[C@@H](C(=O)NCCCCCCN(C)C)[C@@H](c3cccc(OCCO)c3)N2C1=O | -0.111
30 | C/C=C\[C@@H](NCc1ccccc1Br)[C@@H](O)Cc1ccccc1 | 0.0731
31 | C=C(/C(=C/C[C@H](OC(=O)c1ccncc1)c1ccc(OCCO)cc1)c1cnc2ccccc2c1)C(C)C | 0.118
32 | O=C(CS)NCCCCCNC(=O)[C@H]1C[C@H]2C(=O)N3CCC[C@H]3C(=O)N2[C@H]1c1cccc(OCCO)c1 | -0.58
33 | CCCCCN1CC=CC23O[C@@H]4C=CCOC(=O)[C@@H]4[C@H]2C(=O)N(C(CO)C(C)C)[C@@H]3C1=O (stereo not given in full) | -0.0211
34 | Cc1ccc(S[C@]2(C(=O)NCC(F)(F)F)CC(=O)N(Cc3ccccc3Cl)[C@@H]2c2ccc(CO)cc2I)cc1 | 0.395
35 | O=C1O[C@@H](c2ccccc2)[C@@H](c2ccccc2)N2[C@@H](c3ccc(OCCO)cc3)[C@]3(C(=O)Nc4ccccc43)[C@@H](C(=O)N3CCN(c4ncccn4)CC3)[C@H]12 | 0.189
36 | CC(C)=C1C(=O)C(c2ccccc2)=C2CN3C(=O)N(CCc4ccccc4)C(=O)[C@]3(Cc3ccc(F)cc3)[C@H]21 | 0.0852
37 | N#Cc1ccc(NN2C(C(O)c3cccc4ccccc34)C=CC3C(=O)N(c4ccccc4)C(=O)C32)cc1 (stereo not given) | -0.145
38 | COC(=O)C1=CCC(c2cccc(Cl)c2)O1 (stereo not given) | 0.456
39 | COCCCNC(=O)[C@@]1(CCS(=O)(=O)c2ccccc2)N=C(c2ccc(OCCCO)cc2)O[C@H]1c1ccccc1 | -0.213
40 | COCCOC(=O)N1C(=O)[C@@]2(c3cc(C#Cc4ccc(OC)cc4)ccc31)[C@H](C(=O)N1CCN(c3ncccn3)CC1)[C@H]1C(=O)O[C@H](c3ccccc3)[C@H](c3ccccc3)N1[C@@H]2c1ccc(OCCO)cc1 | -0.102
41 | CN(C)CCCNC(=O)[C@@H]1c2ccccc2C(=O)N(Cc2cc(F)cc(C(F)(F)F)c2)[C@H]1c1ccc(CO)cc1 | 0.241
42 | CCCC[C@@H](O)C1=C(C)C[C@H]2C(=O)N(Cc3ccccc3)C(=O)[C@H]2[C@H]1CO | 0.391
43 | CC(C)OC(=O)C=C1C[C@@H](c2ccc(C#N)cc2)O[C@@H](c2ccc(C#N)cc2)O1 | 0.296
44 | CN1C(=O)C2C(C1=O)C1C=C(CCCO)C2C(c2ccc(CN3CCCC3)cc2)N1C (stereo not given) | -0.0348
45 | COc1ccccc1CN1C(=O)c2ccccc2[C@@H](C(=O)NCC(F)(F)F)[C@@H]1c1ccc(CO)cc1 | -0.188
